Experimental findings from PubChem BioAssay (Tox21) are described below.

The target of test [1] is Progesterone receptor (Homo sapiens) (UniProt P06401). Nature of the test: qHTS assay to identify small molecule agonists of the progesterone receptor (PR) signaling pathway (AID 1346784; calls by dose curve; also: nearly all actives have a fitted effect of over 30% in size; also: potency is read from the fitted curve at half-maximal effect). The gist of the method: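 Beta-lactamase reporter read-out: after 16 hr compound treatment at 37C and a further 2 hr at room temperature with LiveBLAzer B/G FRET substrate, fluorescence was measured in PR-UAS-bla HEK 293T cells grown in 2% charcoal-stripped serum.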
(In qHTS, concentration-response curves come from the screen itself.)

For test [2] the target is unchanged. Nature of the test: qHTS assay to identify small molecule antagonists of the progesterone receptor (PR) signaling pathway (AID 1346795; active = well fitted inhibition curve with a large enough effect in the signal ratio in the repeat runs, not every such curve was filed as active; the % refers to the signal ratio; also: potency is read from the fitted curve at half-maximal effect). The gist of the method:
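Read-out is fluorescence from the LiveBLAzer B/G FRET substrate, cleaved by a UAS-controlled beta-lactamase in PR-UAS-bla HEK293T cells after 16 hr exposure to compound plus 1 nM promegestone (final), followed by 2 hr at room temperature.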

The nature of test [3]: qHTS assay to identify small molecule antagonists of the TGF-beta/Smad signaling pathway - cell viability counter screen (AID 1346824). Also: nearly all actives have a fitted effect of over 50% in size. Also: potency is read from the fitted curve at half-maximal effect. The gist of the method: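 SBE-bla HEK 293T cells were plated overnight at 37 C, then given compounds in DMSO plus TGF-beta1 (added as 0.25 ng/mL solution) for 5 hr. After the bla read, CellTiter-Glo was added to the same wells and luminescence read after 30 min at room temperature.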

Test [4] can be described thus: qHTS assay to identify small molecule agonists of the TGF-beta/Smad signaling pathway - cell viability counter screen (AID 1346829). Also: nearly all actives have a fitted effect of over 45% in size. Also: potency is read from the fitted curve at half-maximal effect. As to activity change, negative = cytotoxicity: top concentration of the series differs between compounds. The essentials: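 Luminescence from CellTiter-Glo, read after a 30 min room-temperature incubation, gives cell viability of SBE-bla HEK 293T cells treated 5 hr with compounds at 37 C.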
For test [5], the target named is Thyrotropin-releasing hormone receptor (Homo sapiens) (UniProt P34981). Nature of the test: qHTS assay to identify small molecule antagonists of the thyrotropin-releasing hormone receptor (TRHR) signaling pathway (AID 1346877; active = well fitted inhibition curve with a large enough effect in the repeat runs, not every such curve was filed as active; also: series mostly up to about 51 µM). The gist of the method: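 Human TRHR in HEK293 cells; inhibition of the intracellular calcium rise triggered by 1 nM TRH was followed by fluorescence over 3 min. Compounds were run at 15 concentrations, three replicates each.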

Test [6] shares this target. Description: qHTS assay to identify small molecule agonists of the thyrotropin-releasing hormone receptor (TRHR) signaling pathway (AID 1346891; calls by dose curve; also: series mostly up to about 58 µM). The gist of the method:
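Intracellular calcium rise, read as fluorescence every second for 3 min, served as the agonist signal in dye-loaded HEK293 cells expressing TRHR; each compound ran at 15 concentrations in triplicate.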

Test [7] can be described thus: Human pregnane X receptor (PXR) small molecule agonists, qHTS cell viability counter screen (AID 1346977). Also: nearly all actives have a fitted effect of over 50% in size. Also: potency is read from the fitted curve at half-maximal effect. The essentials:
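PXR-Luc HepG2, 2,000 cells/well, 5% charcoal-stripped FBS; 5hr settle; cpd 24hr, 37C/5% CO2; CellTiter-Fluor at 23hr, read 1hr later (fluorescence).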

Test [8] can be described thus: qHTS assay to identify small molecule antagonists of the progesterone receptor (PR) signaling pathway - cell viability counter screen (AID 1346798). Also: nearly all actives have a fitted effect of over 50% in size. Also: potency is read from the fitted curve at half-maximal effect. As to activity change, negative = cytotoxicity: series mostly up to about 92 µM. The gist of the method: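 HEK293T PR-UAS-bla, 2% charcoal-stripped FBS; 4 hr pre-plate; cpd + R5020, 16 h 37C; LiveBLAzer read first; then CellTiter-Glo 30 min RT, luminescence.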
Test [9] in a line: qHTS assay to identify small molecule agonists of the TGF-beta/Smad signaling pathway (AID 1346859; active = well fitted activation curve with a large enough effect in the signal ratio in the repeat runs, not every such curve was filed as active; the % refers to the signal ratio; also: potency is read from the fitted curve at half-maximal effect; as to activation: series mostly up to about 77 µM). The essentials: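 SBE-bla HEK 293T, 4,000 cells/well, plated o/n; cpd in DMSO, 5 hr, 37 C/5% CO2; B/G FRET substrate 2 hr RT; ex 405, em 460/530 nm.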
A short description of test [10]: qHTS assay to identify small molecule agonists of the progesterone receptor (PR) signaling pathway - cell viability counter screen (AID 1346799; calls by dose curve; also: nearly all actives have a fitted effect of over 45% in size; also: potency is read from the fitted curve at half-maximal effect). The gist of the method: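 Luminescence from CellTiter-Glo, added after the beta-lactamase FRET read in the same wells, gave cytotoxicity in PR-UAS-bla HEK293T cells treated with compounds for 16 hr at 37C.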

Where “and” joins values, the source holds several entries; their conditions need not be identical. Equal values may be shown once. A number with no mark means an inactive call. Records with an inconclusive call do not appear. Calls of active or inactive are those of the source. Unless noted, calls follow the shape of the dose curve; as a rule, active = well fitted curve in the direction sought with a large enough effect in the repeat runs; inconclusive = weak or mixed curves; inactive = no such curve, though single readings can be large; an effect the other way counts as inactive or inconclusive.
% is scaled to controls: 0 for no effect and ±100 for the full control effect.

Sequence of Progesterone receptor (Homo sapiens) (P06401 whole entry, looked up): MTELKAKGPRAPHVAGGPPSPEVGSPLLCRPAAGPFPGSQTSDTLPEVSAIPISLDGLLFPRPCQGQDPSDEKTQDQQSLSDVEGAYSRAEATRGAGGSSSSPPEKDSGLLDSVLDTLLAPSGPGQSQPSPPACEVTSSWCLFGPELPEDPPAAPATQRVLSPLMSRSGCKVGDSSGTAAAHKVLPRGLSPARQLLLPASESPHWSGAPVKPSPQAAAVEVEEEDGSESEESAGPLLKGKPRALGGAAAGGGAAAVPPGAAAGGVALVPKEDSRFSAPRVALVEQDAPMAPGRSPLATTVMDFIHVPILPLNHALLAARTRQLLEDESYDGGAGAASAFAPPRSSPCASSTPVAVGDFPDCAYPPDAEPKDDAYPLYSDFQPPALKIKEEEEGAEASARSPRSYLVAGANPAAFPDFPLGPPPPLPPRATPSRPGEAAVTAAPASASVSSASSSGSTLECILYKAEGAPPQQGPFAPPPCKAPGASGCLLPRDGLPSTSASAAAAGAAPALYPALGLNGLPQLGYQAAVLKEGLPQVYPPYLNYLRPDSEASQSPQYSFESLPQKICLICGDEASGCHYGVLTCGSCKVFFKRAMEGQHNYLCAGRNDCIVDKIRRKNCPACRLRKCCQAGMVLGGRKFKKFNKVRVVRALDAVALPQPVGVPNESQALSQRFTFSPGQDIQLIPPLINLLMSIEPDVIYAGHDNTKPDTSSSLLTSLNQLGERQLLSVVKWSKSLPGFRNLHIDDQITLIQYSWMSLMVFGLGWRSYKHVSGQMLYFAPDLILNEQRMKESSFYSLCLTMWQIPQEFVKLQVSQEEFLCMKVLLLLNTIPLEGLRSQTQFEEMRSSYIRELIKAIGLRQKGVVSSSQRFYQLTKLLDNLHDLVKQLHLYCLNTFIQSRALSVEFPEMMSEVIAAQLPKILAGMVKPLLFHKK
Sequence of Thyrotropin-releasing hormone receptor (Homo sapiens) (P34981 whole entry, looked up): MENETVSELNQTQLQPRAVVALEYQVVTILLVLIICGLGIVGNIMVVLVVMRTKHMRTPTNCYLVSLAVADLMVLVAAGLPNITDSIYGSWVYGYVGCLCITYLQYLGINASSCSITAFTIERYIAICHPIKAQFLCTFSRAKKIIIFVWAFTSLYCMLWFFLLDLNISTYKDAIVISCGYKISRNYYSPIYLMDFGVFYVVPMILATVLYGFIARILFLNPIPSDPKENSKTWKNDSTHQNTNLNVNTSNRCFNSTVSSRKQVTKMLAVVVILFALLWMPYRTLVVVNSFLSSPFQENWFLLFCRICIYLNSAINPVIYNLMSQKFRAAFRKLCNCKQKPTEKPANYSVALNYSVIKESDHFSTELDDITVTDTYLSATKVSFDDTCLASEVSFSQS

As to `NNc1nc(-c2ccccc2)cs1`, the Potency result in [1], in test [3], in test [4], in [5], in [6] and in [7] was “inactive” throughout. Also, the Potency in test [2] is 19.9 µM (active).

For `O=c1cccccc1O`, the Potency result in [1], in [2], in test [8], in test [3], in test [4] and in test [9] was “inactive” throughout. Also, the Potency result in test [6] and in test [7] was “inactive” each time.

Take `O=Cc1cc(O)ccc1Br`: the Potency is 0.983 µM (active) in test [1] and 55.3 µM (active) in [2]. Also, the Potency result in test [3], in test [4] and in test [9] was “inactive” in each case.

For the molecule `CCCCCCC[N+](CC)(CC)CCCCc1ccc(Cl)cc1`, the Potency entry in [1], in [2], in test [3], in test [5], in test [6] and in test [7] was “inactive” in each case.

On to `CCOC(=O)O[C@]1(C(=O)OCCl)CC[C@H]2[C@@H]3CCC4=CC(=O)C=C[C@]4(C)[C@H]3[C@@H](O)C[C@@]21C`, for which the Potency in test [1] was 0.188 µM (active). In addition, the Potency result in [2], in test [8], in test [3], in [4], in test [5] and in test [6] was “inactive” in each case. Further, the Potency entry in test [7] is “inactive”.

For `O=C(OC[C@H]1O[C@@H](OC(=O)c2cc(O)c(O)c(OC(=O)c3cc(O)c(O)c(O)c3)c2)[C@H](OC(=O)c2cc(O)c(O)c(OC(=O)c3cc(O)c(O)c(O)c3)c2)[C@@H](OC(=O)c2cc(O)c(O)c(OC(=O)c3cc(O)c(O)c(O)c3)c2)[C@@H]1OC(=O)c1cc(O)c(O)c(OC(=O)c2cc(O)c(O)c(O)c2)c1)c1cc(O)c(O)c(OC(=O)c2cc(O)c(O)c(O)c2)c1`, the activation in [1] was 2.55% [at 19 µM]; in test [9], -3.84% [at 15.8 µM]; in test [6], 0.113% [at 11.8 µM]. Besides, the activity change, negative = cytotoxicity in test [8] is -7.91% [at 18.9 µM]; in test [10], 9.14% [at 19 µM]; in test [4] it was 7.05% [at 15.8 µM]. The viability change, negative = cytotoxic in test [3] is 3.78% [at 15.8 µM]. The activity, negative = inhibition in test [5] was 4.26% [at 10.5 µM].

Consider `CCC1=C[C@@H]2CN(C1)Cc1c([nH]c3ccccc13)[C@@](C(=O)OC)(c1cc3c(cc1OC)N(C)[C@H]1[C@@](O)(C(=O)OC)[C@H](OC(C)=O)[C@]4(CC)C=CCN5CC[C@]31[C@@H]54)C2`, for which the Potency entry in [1], in [3], in test [9], in test [5] and in [6] was “inactive” throughout. For the same molecule, the Potency in test [2] was 0.944 µM (active); in test [7], 13.3 µM (active).

Turning to `Clc1ccccc1C(c1ccccc1)(c1ccccc1)n1ccnc1`, the Potency in [2] is 9.44 µM (active); in [8], 5.45 µM (active) and 29.8 µM (active); in test [10], 7.7 µM (active); in [7], 17.2 µM (active). Further, the Potency entry in test [5] and in [6] was “inactive” throughout.

With `CC(C)(C)c1ccc(C(=O)CCCN2CCC(OC(c3ccccc3)c3ccccc3)CC2)cc1`, the Potency entry in test [1] was “inactive”. The Potency in [3] is 21.3 µM (active); in test [4], 23.9 µM (active); in test [7] it was 21.1 µM (active).

Turning to `Oc1cc2ccccc2c2ccccc12`, the Potency in test [2] is 6.11 µM (active); in test [8], 6.86 µM (active); in test [10], 12.2 µM (active); in [3], 11 µM (active); in test [4], 5.49 µM (active). Besides, the Potency entry in test [5] and in [6] was “inactive” throughout.

Take `O=c1c(-c2ccccc2)c1-c1ccccc1`: the Potency result in test [1], in test [10], in test [3], in [4], in test [9] and in [5] was “inactive” throughout. In test [6], the Potency entry was “inactive”. In addition, the Potency in test [7] is 26.6 µM (active).

Turning to `CCCCN1C(=O)[C@@H]([C@H](O)C2CCCCC2)NC(=O)C12CCN(Cc1ccc(Oc3ccc(C(=O)O)cc3)cc1)CC2`, the Potency entry in test [1], in test [8], in test [3], in test [5] and in test [6] was “inactive” each time.

As to `ON=C1CCCC1`, the Potency result in test [2], in test [8], in test [3], in test [4], in test [9] and in test [5] was “inactive” throughout. Further, the Potency entry in test [6] and in test [7] was “inactive” throughout. Further, in test [10], the Potency is 63.3 µM (active).

With `CC(C)c1ccc2c(c1)CC[C@H]1[C@](C)(CN)CCC[C@]21C`, the Potency result in test [1], in [3] and in test [9] was “inactive” throughout.

As for `Cc1cc(CCN2CCN(c3nsc4ccccc34)CC2)cc2c1NC(=O)CC2(C)C`, the Potency was 19.3 µM (active) in [2]; 30.6 µM (active) in test [8]; 27.3 µM (active) in test [10]; 54.9 µM (active) in test [3]; 27.3 µM (active) in [7].

Regarding `Cc1ccc(-n2nc(C(C)(C)C)cc2NC(=O)Nc2ccc(OCCN3CCOCC3)c3ccccc23)cc1`, the Potency result in test [1], in test [8], in test [3], in [5] and in test [6] was “inactive” throughout.

Regarding `Oc1ccc2cc(SSc3ccc4cc(O)ccc4c3)ccc2c1`, in test [2], the Potency was 30.7 µM (active) and 48.6 µM (active). In addition, the Potency entry in test [8], in test [3], in test [4], in [9], in test [5] and in [6] was “inactive” each time. In addition, the Potency entry in test [7] was “inactive”.

With `C[C@H](CCC(=O)O)[C@H]1CC[C@H]2[C@@H]3CC[C@@H]4C[C@H](O)CC[C@]4(C)[C@H]3CC[C@]12C`, the Potency in test [2] was 19.3 µM (active) and 48.6 µM (active); in test [8], 24.2 µM (active) and 61.1 µM (active); in test [10], 30.5 µM (active) and 38.6 µM (active). Further, the Potency result in test [4] and in test [7] was “inactive” throughout.

For the molecule `CCCCN1CCCC[C@H]1C(=O)Nc1c(C)cccc1C`, the Potency entry in [1], in [3], in [4], in [9], in test [5] and in [6] was “inactive” throughout. Moreover, in test [7], the Potency result is “inactive”.

Take `CCOC(=O)/C=C(C)/C=C/C=C(C)/C=C/c1c(C)cc(OC)c(C)c1C`: the Potency result in [1], in [10], in test [3], in test [4] and in test [7] was “inactive” in each case.

Turning to `C=CC(=O)OCC(CO)(COCC(COC(=O)C=C)(COC(=O)C=C)COC(=O)C=C)COC(=O)C=C`, the Potency in [2] was 6.04 µM (active); in test [8] it was 15.2 µM (active); in [10], 15.2 µM (active); in test [3], 48.4 µM (active); in [4] it was 21.6 µM (active); in [7], 3.03 µM (active). Besides, in [9], the Potency entry is “inactive”.

As for `Cc1cc2c(cc1C(F)(F)F)N(C(=O)Nc1ccc(Oc3cccnc3C)nc1)CC2`, the Potency entry in [1], in [10] and in test [4] was “inactive” each time.

`COC(=O)C1=C(C)NC(C)=C(C(=O)OCC(C)C)C1c1ccccc1[N+](=O)[O-]` (stereo not given): the Potency in [2] was 10.6 µM (active); in test [7], 61.1 µM (active). For the same molecule, the Potency entry in test [3], in test [4], in test [9], in [5] and in test [6] was “inactive” throughout.

For the molecule `COCCCC/C(=N\OCCN)c1ccc(C(F)(F)F)cc1`, the Potency result in [1], in test [3], in [4] and in [9] was “inactive” in each case.

Take `CCCC/C=C/CCCCO`: the Potency entry in [2], in [8], in test [10], in test [3], in test [4] and in test [9] was “inactive” each time. Moreover, the Potency entry in test [5], in test [6] and in test [7] was “inactive” each time.

`Nc1ccccc1O`: the Potency entry in [1], in [3], in test [4], in [9], in [5] and in [6] was “inactive” in each case. Moreover, the Potency in [7] is 60.3 µM (active).

As to `Nc1c2ccccc2nc2ccccc12`, the Potency in [1] was 4.79 µM (active); in [9], 23.9 µM (active). The Potency entry in [3] and in [4] was “inactive” throughout.

For the molecule `CC1(C)CCC(C)(C)c2cc(C(=O)Nc3ccc(C(=O)O)cc3)ccc21`, the Potency result in [1], in [3], in test [4], in [5] and in test [6] was “inactive” each time.

For `CSc1ccc2c(c1)C(N1CCN(C)CC1)Cc1ccccc1S2` (stereo not given), the Potency in test [2] is 26.6 µM (active); in test [8], 26.6 µM (active); in test [10], 33.5 µM (active). Besides, the Potency entry in test [3], in [4], in test [9], in [5] and in test [6] was “inactive” throughout.
